Assay outcomes from PubChem BioAssay.
KCNQ2 pot: potentiators of rat KCNQ2 potassium channel | AID 2239, 2010 | B-score at 10 µM | CHO-K1 KCNQ2, FluxOR thallium flux fluorescence; active compounds read high | 0.54% of 310,000 active | Potassium voltage-gated channel subfamily KQT member 2 (Rattus norvegicus), O88943;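 active means fluorescence ratio B-score at least 3 SD of library B-scores, with initial fluorescence B-score within 3 of them, cut at about 5.3 in these data; same plate scores as AID 2156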;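 further: B-score of peak minus minimum over baseline fluorescence ratio after K+ and Tl+ stimulus; positive B-score means potentiation of KCNQ2 with more thallium influx and brighter signal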
Target sequence (O88943 whole entry, looked up): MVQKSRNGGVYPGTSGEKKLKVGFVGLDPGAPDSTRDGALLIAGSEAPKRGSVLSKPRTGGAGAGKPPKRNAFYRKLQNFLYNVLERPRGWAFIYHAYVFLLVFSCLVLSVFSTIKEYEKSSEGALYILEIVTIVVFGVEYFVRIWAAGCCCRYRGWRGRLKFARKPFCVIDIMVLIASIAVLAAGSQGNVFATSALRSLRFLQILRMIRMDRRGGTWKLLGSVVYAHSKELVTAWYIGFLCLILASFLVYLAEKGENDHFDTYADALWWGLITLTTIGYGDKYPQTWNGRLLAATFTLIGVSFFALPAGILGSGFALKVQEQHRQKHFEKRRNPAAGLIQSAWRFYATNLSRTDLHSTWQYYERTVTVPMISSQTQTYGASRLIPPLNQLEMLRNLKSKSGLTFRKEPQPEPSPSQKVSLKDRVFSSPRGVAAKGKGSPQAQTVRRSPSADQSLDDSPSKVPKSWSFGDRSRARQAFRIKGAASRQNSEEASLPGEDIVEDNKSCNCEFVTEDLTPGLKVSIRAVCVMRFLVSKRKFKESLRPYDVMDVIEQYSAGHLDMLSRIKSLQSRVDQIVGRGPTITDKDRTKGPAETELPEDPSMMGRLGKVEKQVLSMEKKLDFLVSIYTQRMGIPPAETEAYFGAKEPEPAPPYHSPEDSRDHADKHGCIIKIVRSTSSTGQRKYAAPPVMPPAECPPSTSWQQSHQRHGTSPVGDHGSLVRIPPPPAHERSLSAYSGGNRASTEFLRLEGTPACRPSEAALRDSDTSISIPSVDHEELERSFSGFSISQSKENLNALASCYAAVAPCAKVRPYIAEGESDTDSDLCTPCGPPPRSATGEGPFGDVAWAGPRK
KCNQ2 inh: rat KCNQ2 potassium channel inhibitors, primary screen, cell-based, CHO-K1, FluxOR thallium flux, B-score | Potassium voltage-gated channel subfamily KQT member 2 (Rattus norvegicus), O88943 | 20 min; active compounds read low | B-score at 10 µM | 1.1% of 310,000 active | AID 2156, 2009;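 active means fluorescence ratio B-score at most minus 3 library SDs, with starting brightness B-score within 2 library SDs, cut at about -5.5 in these data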
KCNQ2 block conf: rat KCNQ2 potassium channel inhibitors, confirmation, cell-based, thallium flux; shares compounds with KCNQ2 inh; KCNQ2-expressing cells, inhibition; active compounds read low; activity change, negative = inhibition, % at 10 µM; 57% of 1,000 active; AID 493025, 2011;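 further: 0% = vehicle wells and values are ratio percent relative to vehicle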
KCNQ1 spec: human KCNQ1 channel inhibition, counter-screen for KCNQ2 inhibitor project, cell-based, FluxOR thallium flux; shares compounds with KCNQ2 inh; KCNQ1-expressing cells, FluxOR thallium flux fluorescence; active compounds read low; activity change, negative = inhibition, % at 10 µM; 15% of 1,000 active; AID 493026, 2011;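 active means activity change at least 3 SD of negative controls below their mean in both duplicate wells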;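 further: CHO cells stably transfected with KCNQ1 and depolarized by potassium stimulus; peak minus minimum fluorescence over baseline after thallium addition; 0% = vehicle negative control and -100% = blank without thallium stimulus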
CHO Tl ctr: thallium flux change in parental CHO cells, counter-screen for KCNQ2 inhibitor project | shares compounds with KCNQ2 inh | active compounds read low | 14% of 1,000 active | activity change, % at 10 µM;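 further: 0% = vehicle negative controls with stimulus buffer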
KCNQ2 inh confirm: rat KCNQ2 channel inhibitors, confirmation, cell-based, automated patch clamp, single concentration. shares compounds with KCNQ2 inh. KCNQ2-expressing cells, automated patch clamp current. calls only at 10 µM. 49% of 550 active
* hit, by the source's call; i = inactive; / = no result shown; + = active, no number. This is a sample that favours compounds with a hit; in the whole collection about 1.6% have one here. Unless noted, how the calls were made is not given here.

SMILES	KCNQ2 pot	KCNQ2 inh	KCNQ2 block conf	KCNQ1 spec	CHO Tl ctr	others
CC(=O)c1c(C)[nH]c(C(=O)OCC(=O)Nc2sc3c(c2C#N)CCC(C)C3)c1C (stereo not drawn)	/	i	/	/	/
CCOC(=O)c1c(C)nc2c(c1-c1ccccc1)C(=O)c1ccccc1-2	-12	-12*	-30%*	i	i	KCNQ2 inh confirm=+
Cc1cc(C)cc(OCC(=O)OCC(=O)NC2CCCCCCC2)c1	1.6	i	/	/	/
COc1ccc(NC(=O)C2Cc3cc(S(=O)(=O)N4CCCCC4)ccc3N2C(C)=O)cc1Cl (stereo not drawn)	0.83	i	/	/	/
CSc1cccc(CN2CCCC(CO)(Cc3cccc(Cl)c3)C2)c1 (stereo not drawn)	-7	-7*	i	i	i
CCc1ccc(-n2cccc2/C=C2/C(=N)N3C(=NC2=O)SN=C3S(C)(=O)=O)cc1	-10	-10*	-39%*	-41%*	-35%*	KCNQ2 inh confirm=i
O=C(NC(=Nc1nc2ccccc2o1)NC(=O)c1ccccc1)c1ccccc1	/	i	/	/	/
Oc1c(Cl)cc(Cl)cc1C=Nc1ccccc1N1CCCC1	0.41	i	/	/	/
O=C(O)c1cc(Cl)c(Cl)cc1C(=O)N(Cc1ccccc1)Cc1ccccc1	-7.5	-7.5*	-30%*	i	i	KCNQ2 inh confirm=+
O=C(NC1CC1)C1=C[C@H](c2csc3ccccc23)C[C@H](OCc2ccc(CO)cc2)O1	/	i	/	/	/
CC(=O)Nc1c(-c2ccccc2)nc2ccc(Cl)cn12	/	i	/	/	/
CCOC(=O)C1(CCOc2ccccc2)CCN(Cc2ccc(OCC)c(CO)c2)CC1	1.1	i	/	/	/
CCN1C(=O)/C(=C/N(C(C)=O)c2ccccc2)N(c2ccccc2)C1=S	-9.6	-9.6*	i	i	i
Clc1cccc(Cl)c1CSc1cc2c(nn1)-c1ccccc1CC2	-8.5	-8.5*	i	i	i
COC(=O)CSc1nc2cc(OC)ccc2cc1C#N	0.06	i	/	/	/
CN(C(=S)NC(=O)/C=C/c1ccc(F)cc1)C1CCCCC1	/	i	/	/	/
CCCn1nnc(NC(=O)c2ccc3c(c2)OCO3)n1	2.3	i	/	/	/
C/C(=N\NC(=O)Cc1c(Cl)cccc1Cl)c1cccnc1	1.2	i	/	/	/
Cc1cc2c(sc3c(C)ccc(C)c32)c(C)n1	/	i	/	/	/
CC1(c2ccccc2Cl)NC(=O)N(CC(=O)NCc2ccco2)C1=O (stereo not drawn)	2.4	i	/	/	/
CN1CC(=O)N/C1=N\C(=O)Nc1ccc(O)cc1	1	i	/	/	/
CC(C)(C)OC(=O)NCCCCCc1nnc(SCc2cccc(F)c2)o1	/	i	/	/	/
COc1ccc(/C(N)=N/OC(=O)CC2CCCCC2)cc1	/	i	/	/	/
Cc1cccc(NC(=O)CSc2nc(=O)n(CCN3CCOCC3)c3c2CCCC3)c1C	0.71	i	/	/	/
Cc1nn2c(N)c(-c3ccccc3)cnc2c1-c1ccc(Cl)cc1	/	i	/	/	/
SMILES	KCNQ2 pot	KCNQ2 inh	KCNQ2 block conf	KCNQ1 spec	CHO Tl ctr	others
CCOc1ccc2nc(SCC(=O)Nc3ccc(S(=O)(=O)N4CCCC4)cc3)c(C)cc2c1	-8.5	-8.5*	i	i	i
CCOc1ccc(CN(C)C(=O)CNC(=O)C2CCCCC2)cc1OC	2.2	i	/	/	/
O=C(/C=C/Nc1ccc(Nc2ccccc2)cc1)c1cccs1	-7.3	-7.3*	i	i	i
CCOC(=O)c1nc(NCc2cccc(OC)c2)c2ccccc2n1	/	i	/	/	/
CCOc1cc(CNCCc2ccc(S(N)(=O)=O)cc2)cc(Cl)c1OCc1ccccc1	-9.4	-9.4*	-30%*	i	i	KCNQ2 inh confirm=i
CN(CCOc1ccccc1)C(=O)C1CCC(=O)N(CCc2ccc(Cl)cc2)C1 (stereo not drawn)	-7.8	-7.8*	i	i	i
Cc1cccc(-c2nnc(SCc3ccc(C#N)cc3)n2Cc2ccco2)c1	-8.8	-8.8*	-26%*	i	i
S=C(NCc1ccccc1)NC1CCCCC1	1.3	i	/	/	/
N#Cc1ccc(CSc2nnc(-c3ccccc3)n2Cc2ccco2)cc1	/	i	/	/	/
Cc1ccc(NC(=O)CSc2nc(NS(=O)(=O)c3ccccc3)cc(=O)[nH]2)cc1	0.93	i	/	/	/
COc1ccccc1Nc1nc(N)nc(CN2CCN(Cc3ccccc3)CC2)n1	-9.9	-9.9*	-18%*	i	i	KCNQ2 inh confirm=i
O=C(N/N=C/c1cc(Br)c(O)c(Br)c1)c1cc2c(ccc3ccccc32)o1	-11	-11*	-53%*	-50%*	-54%*	KCNQ2 inh confirm=i
CCC1c2ccc(C)n2CCN1C(=O)Nc1ccccc1C(=O)OC (stereo not drawn)	/	i	/	/	/
Clc1cccc(Cl)c1CO/N=C/c1c(-c2ccccc2)nc2n1CCS2	-8.5	-8.5*	i	i	i
CC(C)(C)NC(=O)c1cnn(-c2ccccc2)c1NC(=O)c1ccccc1	/	i	/	/	/
Cc1nc(CSc2ccc(Cl)cc2)cc(NCc2ccccc2)n1	-5.7	-5.7*	/	/	/
Cn1cccc1/C=C1\CC(C(C)(C)C)C/C(=C\c2cccn2C)C1=O (stereo not drawn)	-11	-11*	-72%*	-74%*	-68%*	KCNQ2 inh confirm=i
Cc1cc(C)c2nc(-c3cccc(Cl)c3)c(C)c(C(=O)N3CCOCC3)c2c1	-8.8	-8.8*	-28%*	i	i	KCNQ2 inh confirm=+
COc1ccc(-c2nc(CS(=O)(=O)CC(=O)NCc3cccc(OC)c3OC)c(C)o2)cc1	/	i	/	/	/
CC(C)C[C@H](NC(=O)N1CCn2c1nc1ccccc12)C(=O)NCCc1ccccc1	/	i	/	/	/
COc1ccc(CNCc2c(O)c(Cl)cc3c(C)c(C)c(=O)oc23)c(OC)c1	0.21	i	/	/	/
COc1ccccc1CC(=O)NC1CCCc2ccccc21 (stereo not drawn)	-7.1	-7.1*	-24%*	i	i	KCNQ2 inh confirm=+
CCCCCc1cc(O)c2c(C)cc(=O)oc2c1	0.22	i	/	/	/
COC(=O)[C@H](Cc1ccccc1)NC(=O)C1(OC(C)=O)CC(OC(C)=O)C(OC(C)=O)C(OC(C)=O)C1 (stereo partly drawn)	/	i	/	/	/
CC(CCc1ccccc1)NCC#N (stereo not drawn)	2	i	/	/	/
O=C(N/N=C/c1ccccc1)c1sccc1OCc1ccc(F)cc1	-6.8	-6.8*	i	i	i
O=C(O)CSc1c2c(nc3cc(C(=O)Nc4ccc(F)c(Cl)c4)ccc13)CCCC2	0.36	i	/	/	/
COc1ccc2oc(C(=O)N3CCN(C(c4ccccc4)c4ccccc4)CC3)c(C)c2c1	-10	-10*	i	i	i
